Assay results: the supplement of paper PMC10849652
Targets with a hit are over-represented here; the source holds about 7,900 in all. About 0.6% of all pairs of compound and target were hits.

Each target was assayed with O=C(CCCCCCNC(=O)c1cnc(N(c2ccccc2)c2ccccc2Cl)nc1)NO [citarinostat] (assay: log2 fold change, soluble protein after heating vs DMSO (PISA); higher = thermal stabilisation; K562 cells, 10 uM, 30 min; active = over 0.2 and 3.5 SD of the protein, either way, in both replicates (recomputed)).
Outline: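 For each measurement, 10 μM compound was applied for 30 min to K562 cells at 2×10^6 cells/mL. Aliquots were heated for 3 min across 48°C-58°C, pooled, and extracted in PBS with 0.5% NP-40 at 4°C; the supernatant after 21,000xg for 90 min was soluble protein. This was quantified by TMTpro 16plex LC-MS/MS with channel sums equalised, and thermal stability was reported relative to control samples from duplicates, on a log2 fold-change scale.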

Sequence of UniProt Q9UGM6 (Q9UGM6 whole entry, looked up): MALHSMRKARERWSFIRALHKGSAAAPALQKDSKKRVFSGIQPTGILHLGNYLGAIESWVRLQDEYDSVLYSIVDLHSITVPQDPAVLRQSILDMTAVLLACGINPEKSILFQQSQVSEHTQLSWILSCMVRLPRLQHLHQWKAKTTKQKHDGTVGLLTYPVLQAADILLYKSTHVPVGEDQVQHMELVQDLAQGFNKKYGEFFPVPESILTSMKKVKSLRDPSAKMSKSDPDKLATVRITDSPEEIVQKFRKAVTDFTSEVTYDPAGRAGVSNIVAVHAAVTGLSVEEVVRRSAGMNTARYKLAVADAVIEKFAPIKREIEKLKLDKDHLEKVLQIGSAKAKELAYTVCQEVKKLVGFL
Sequence of UniProt Q8TBZ6 (Q8TBZ6 whole entry, looked up): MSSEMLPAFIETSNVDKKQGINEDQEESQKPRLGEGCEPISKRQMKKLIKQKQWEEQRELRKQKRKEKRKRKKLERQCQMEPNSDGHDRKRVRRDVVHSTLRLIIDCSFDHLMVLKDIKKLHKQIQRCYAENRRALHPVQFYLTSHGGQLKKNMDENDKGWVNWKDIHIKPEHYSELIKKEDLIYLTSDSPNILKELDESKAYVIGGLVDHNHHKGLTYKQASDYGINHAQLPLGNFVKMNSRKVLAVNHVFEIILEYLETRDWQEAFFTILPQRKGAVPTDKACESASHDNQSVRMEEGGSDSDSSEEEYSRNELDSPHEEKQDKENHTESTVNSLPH
Sequence of UniProt Q9BZI7 (Q9BZI7 whole entry, looked up): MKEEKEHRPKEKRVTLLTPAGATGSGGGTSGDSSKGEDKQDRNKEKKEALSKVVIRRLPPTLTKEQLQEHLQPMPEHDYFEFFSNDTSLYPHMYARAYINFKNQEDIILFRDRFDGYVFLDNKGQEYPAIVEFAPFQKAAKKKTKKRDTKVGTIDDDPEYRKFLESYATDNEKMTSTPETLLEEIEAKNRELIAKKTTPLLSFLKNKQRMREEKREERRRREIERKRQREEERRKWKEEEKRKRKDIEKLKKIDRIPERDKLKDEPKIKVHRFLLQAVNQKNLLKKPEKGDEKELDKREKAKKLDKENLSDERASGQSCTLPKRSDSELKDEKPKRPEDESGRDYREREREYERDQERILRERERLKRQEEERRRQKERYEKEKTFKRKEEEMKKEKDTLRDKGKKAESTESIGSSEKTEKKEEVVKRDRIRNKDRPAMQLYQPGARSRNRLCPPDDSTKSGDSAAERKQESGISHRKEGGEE
Sequence of UniProt Q96JG6 (Q96JG6 whole entry, looked up): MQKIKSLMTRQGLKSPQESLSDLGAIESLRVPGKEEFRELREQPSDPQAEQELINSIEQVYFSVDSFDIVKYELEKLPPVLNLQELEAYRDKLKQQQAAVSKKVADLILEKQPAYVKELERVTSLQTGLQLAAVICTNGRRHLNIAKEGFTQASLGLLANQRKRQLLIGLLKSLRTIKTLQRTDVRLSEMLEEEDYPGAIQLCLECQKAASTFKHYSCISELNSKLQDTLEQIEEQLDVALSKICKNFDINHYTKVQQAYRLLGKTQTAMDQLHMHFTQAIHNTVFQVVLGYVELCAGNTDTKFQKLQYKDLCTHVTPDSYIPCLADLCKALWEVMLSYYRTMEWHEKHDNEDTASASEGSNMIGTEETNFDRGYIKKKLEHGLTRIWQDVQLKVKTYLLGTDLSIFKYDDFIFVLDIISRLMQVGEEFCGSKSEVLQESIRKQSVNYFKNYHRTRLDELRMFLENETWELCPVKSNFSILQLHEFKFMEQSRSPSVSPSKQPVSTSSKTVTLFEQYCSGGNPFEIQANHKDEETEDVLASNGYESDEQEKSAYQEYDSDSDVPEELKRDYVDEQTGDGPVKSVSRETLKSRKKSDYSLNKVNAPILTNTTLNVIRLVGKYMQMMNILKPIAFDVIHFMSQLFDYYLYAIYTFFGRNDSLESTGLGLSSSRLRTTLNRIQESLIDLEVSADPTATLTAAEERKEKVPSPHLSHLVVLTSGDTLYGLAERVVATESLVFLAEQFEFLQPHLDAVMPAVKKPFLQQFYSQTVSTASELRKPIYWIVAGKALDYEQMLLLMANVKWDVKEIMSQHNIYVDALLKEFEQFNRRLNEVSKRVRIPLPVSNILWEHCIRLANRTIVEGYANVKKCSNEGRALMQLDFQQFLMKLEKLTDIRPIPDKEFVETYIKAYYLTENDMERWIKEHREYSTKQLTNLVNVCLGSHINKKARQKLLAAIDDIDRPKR
Sequence of UniProt Q5R3I4 (Q5R3I4 whole entry, looked up): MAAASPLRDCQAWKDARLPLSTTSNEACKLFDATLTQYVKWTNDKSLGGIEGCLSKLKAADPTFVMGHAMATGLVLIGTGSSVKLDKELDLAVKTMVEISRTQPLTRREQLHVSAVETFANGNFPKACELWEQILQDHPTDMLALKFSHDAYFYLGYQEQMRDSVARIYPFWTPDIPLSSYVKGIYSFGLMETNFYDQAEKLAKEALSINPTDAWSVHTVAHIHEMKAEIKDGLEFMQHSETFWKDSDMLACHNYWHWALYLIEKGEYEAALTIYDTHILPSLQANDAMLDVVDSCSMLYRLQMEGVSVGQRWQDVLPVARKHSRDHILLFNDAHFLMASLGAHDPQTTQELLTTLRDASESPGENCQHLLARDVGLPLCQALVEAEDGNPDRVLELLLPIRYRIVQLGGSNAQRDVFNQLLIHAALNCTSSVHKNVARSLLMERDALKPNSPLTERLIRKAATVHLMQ
Sequence of UniProt Q99816 (Q99816 whole entry, looked up): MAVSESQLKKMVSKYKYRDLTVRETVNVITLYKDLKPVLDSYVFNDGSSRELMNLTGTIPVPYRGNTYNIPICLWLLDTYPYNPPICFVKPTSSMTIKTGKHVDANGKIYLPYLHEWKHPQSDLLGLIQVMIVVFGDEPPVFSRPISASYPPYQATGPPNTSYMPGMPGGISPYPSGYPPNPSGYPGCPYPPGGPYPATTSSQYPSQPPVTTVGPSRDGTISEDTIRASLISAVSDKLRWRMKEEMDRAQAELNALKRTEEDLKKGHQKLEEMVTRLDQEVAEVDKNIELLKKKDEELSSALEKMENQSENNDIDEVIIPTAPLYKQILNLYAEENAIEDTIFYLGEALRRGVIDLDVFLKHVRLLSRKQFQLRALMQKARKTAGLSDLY
Sequence of UniProt Q01081 (Q01081 whole entry, looked up): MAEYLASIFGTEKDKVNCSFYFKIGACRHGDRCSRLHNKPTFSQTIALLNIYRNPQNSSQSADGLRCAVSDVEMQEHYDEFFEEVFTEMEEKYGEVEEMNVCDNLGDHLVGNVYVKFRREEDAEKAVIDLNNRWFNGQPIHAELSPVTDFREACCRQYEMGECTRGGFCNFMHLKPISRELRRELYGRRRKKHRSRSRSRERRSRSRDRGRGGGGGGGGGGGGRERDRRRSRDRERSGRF
Sequence of UniProt Q99986 (Q99986 whole entry, looked up): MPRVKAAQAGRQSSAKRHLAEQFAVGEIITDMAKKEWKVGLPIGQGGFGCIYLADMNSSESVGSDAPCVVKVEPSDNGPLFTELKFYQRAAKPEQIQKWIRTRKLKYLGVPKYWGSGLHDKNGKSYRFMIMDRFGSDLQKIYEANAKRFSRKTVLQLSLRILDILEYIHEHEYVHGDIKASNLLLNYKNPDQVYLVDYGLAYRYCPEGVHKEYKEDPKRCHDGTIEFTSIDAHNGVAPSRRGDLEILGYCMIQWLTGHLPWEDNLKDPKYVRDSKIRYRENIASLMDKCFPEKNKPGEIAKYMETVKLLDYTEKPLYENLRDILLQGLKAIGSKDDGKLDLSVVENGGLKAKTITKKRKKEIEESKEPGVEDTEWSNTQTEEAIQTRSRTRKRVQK
Sequence of UniProt Q5VIR6 (Q5VIR6 whole entry, looked up): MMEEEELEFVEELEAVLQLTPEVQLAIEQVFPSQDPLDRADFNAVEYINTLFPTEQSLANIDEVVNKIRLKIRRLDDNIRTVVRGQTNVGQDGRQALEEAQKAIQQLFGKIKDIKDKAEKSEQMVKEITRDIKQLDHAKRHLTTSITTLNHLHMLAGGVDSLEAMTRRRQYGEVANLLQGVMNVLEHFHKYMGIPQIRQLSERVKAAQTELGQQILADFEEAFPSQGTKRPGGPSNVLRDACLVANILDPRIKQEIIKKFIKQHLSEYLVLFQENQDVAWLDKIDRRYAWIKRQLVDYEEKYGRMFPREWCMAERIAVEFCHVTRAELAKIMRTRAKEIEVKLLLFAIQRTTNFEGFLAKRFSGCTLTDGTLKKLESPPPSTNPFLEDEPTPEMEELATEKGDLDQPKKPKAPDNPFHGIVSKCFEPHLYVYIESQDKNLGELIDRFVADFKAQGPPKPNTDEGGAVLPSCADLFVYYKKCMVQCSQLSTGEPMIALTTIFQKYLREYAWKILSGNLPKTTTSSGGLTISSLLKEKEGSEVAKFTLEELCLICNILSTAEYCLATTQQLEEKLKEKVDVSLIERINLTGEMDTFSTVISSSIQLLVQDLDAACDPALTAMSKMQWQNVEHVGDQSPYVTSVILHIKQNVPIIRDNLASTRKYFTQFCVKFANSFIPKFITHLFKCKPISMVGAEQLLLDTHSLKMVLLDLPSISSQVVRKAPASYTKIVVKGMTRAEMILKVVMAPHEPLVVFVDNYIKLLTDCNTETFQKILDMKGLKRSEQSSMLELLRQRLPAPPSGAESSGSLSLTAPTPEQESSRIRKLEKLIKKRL
Sequence of UniProt Q16763 (Q16763 whole entry, looked up): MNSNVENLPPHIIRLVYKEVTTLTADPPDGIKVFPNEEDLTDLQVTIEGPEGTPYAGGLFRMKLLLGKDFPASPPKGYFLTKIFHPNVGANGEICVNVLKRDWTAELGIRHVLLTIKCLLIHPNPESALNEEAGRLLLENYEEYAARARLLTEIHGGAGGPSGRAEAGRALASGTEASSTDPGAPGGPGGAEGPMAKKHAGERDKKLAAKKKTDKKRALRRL
Sequence of UniProt Q9P0T7 (Q9P0T7 whole entry, looked up): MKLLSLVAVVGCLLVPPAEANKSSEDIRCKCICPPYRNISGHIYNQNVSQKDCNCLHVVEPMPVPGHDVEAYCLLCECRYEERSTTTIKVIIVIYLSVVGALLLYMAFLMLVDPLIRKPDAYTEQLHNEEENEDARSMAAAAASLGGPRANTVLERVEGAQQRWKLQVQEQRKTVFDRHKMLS

log2 fold change, inactive:
VRK1 (UniProt Q99986) 0.023
UBE2S (UniProt Q16763) 0.072
XRCC5 (UniProt P13010) 0.163
TMEM9 (UniProt Q9P0T7) 0.1
TRMT10A (UniProt Q8TBZ6) -0.013
TNPO1 (UniProt Q92973) 0.033
WARS2 (UniProt Q9UGM6) 0.095
VPS53 isoform 4 (UniProt Q5VIR6) 0.025
TSG101 (UniProt Q99816) 0.053
U2AF1 isoform 2 (UniProt Q01081) 0.039
UPF3B (UniProt Q9BZI7) -0.125
VPS50 (UniProt Q96JG6) 0.068
TTC38 (UniProt Q5R3I4) -0.243
